Test results from PubChem BioAssay.
Calls of active or inactive are those of the source.

What was measured:
[1] = system: Plasmodium falciparum Sir2 (PF13_0152, Sir2A); experiment: Plasmodium falciparum Sir2A binding compounds – biochemical, small-molecule microarray, 635 nm fluorescence, primary screen (AID 1098); conditions: fluorescence 635 nm, higher = more signal;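 note: score merges spot fluorescence intensity with its signal-to-noise ratio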
[2] = probe aDKK1 binding to arrayed compounds – biochemical, biotinylated probe, 635/667 nm fluorescence, primary screen (AID 1099); conditions: small-molecule microarray, higher = more signal;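 note: score merges 667nm spot fluorescence with signal to noise across triplicate slides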
[3] = probe aCHRDL2 binding to arrayed compounds – biochemical, biotinylated probe, 635/667 nm fluorescence, primary screen (AID 1100); conditions: small-molecule microarray, higher = more signal
[4] = change in splice reporter luminescence, either direction, cell-based, HEK293, spliceosome inhibition project, primary screen (AID 1101); conditions: HEK293 splicing luciferase reporter, 24 h, higher = more signal, called active from +8 up or from −8 down;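 note: HEK293 cells carrying a splicing-competent luciferase reporter gene; test concentration not given here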
[5] = biological target: Fibroblast growth factor 10 (Homo sapiens) (UniProt O15520); experiment: compounds binding fibroblast growth factor 10 – biochemical, small-molecule microarray, 635 nm fluorescence, primary screen (AID 1102); conditions: FGF10 binding, fluorescence 635 nm, higher = more signal
[6] = system: glycogen synthase kinase-3 (GSK3A per assay name; protocol says GSK3B); experiment: compounds binding glycogen synthase kinase-3 – biochemical, small-molecule microarray, 635 nm fluorescence, GSK3A, primary screen (AID 1103); conditions: fluorescence 635 nm, higher = more signal; note: the record names both GSK3A and GSK3B
[7] = biological target: Epidermal growth factor receptor (Homo sapiens) (UniProt P00533); experiment: compounds binding epidermal growth factor receptor – biochemical, small-molecule microarray, 635 nm fluorescence, primary screen (AID 1104); conditions: EGFR binding, higher = more signal;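 note: score merges 667 nm emission intensity with spot signal to noise over triplicate slides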
[8] = biological target: Follistatin-related protein 3 (Homo sapiens) (UniProt O95633); experiment: compounds binding follistatin-related protein 3 – biochemical, small-molecule microarray, 635 nm fluorescence, primary screen (AID 1105); conditions: FSTL3 binding, higher = more signal;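 note: score merges emission near 667 nm and signal to noise per printed spot across three slides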
[9] = biological target: Dickkopf-related protein 1 (Homo sapiens) (UniProt O94907); experiment: small molecules binding DKK1 protein – biochemical, small-molecule microarray, 635 nm fluorescence scan, primary screen (AID 1106); conditions: higher = more signal;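 note: score merges emission near 667 nm with signal to noise over three replicate slides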
[10] = system: Inhibin beta A chain (activin A); experiment: small molecules binding activin A – biochemical, small-molecule microarray, 635 nm fluorescence scan, primary screen (AID 1107); conditions: INHBA, higher = more signal;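 note: mouse activin A protein probed at 4.33 µg/mL on printed slides; score merges bound-protein fluorescence near 667 nm with spot signal-to-noise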
[11] = system: Human papillomavirus type 1a protein E7 (residues 44-93); experiment: small molecules binding HPV E7 44-93 – biochemical, small-molecule microarray, residues 44-93, 635 nm fluorescence, primary screen (AID 1108); conditions: fluorescence 635 nm, higher = more signal;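 note: E7 fragment applied at 1 µg/mL in TBST for 1 h at 4 C; score combines spot fluorescence with its signal to noise ratio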
[12] = hepatitis C replication reporter changes, two-sided – Huh7 cells, luciferase reporter, HCV replication inhibitor project, primary screen (AID 1109); conditions: Huh7 HCV replicon luciferase reporter, 48 h; higher = more signal;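 note: huh7 hepatoma cells harbouring a luciferase neomycin HCV replicon reporter; luciferase luminescence as measure of HCV replicon replication; test concentration not given here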
[13] = biological target: Left-right determination factor 2 (Homo sapiens) (UniProt O00292); experiment: small molecules binding LEFTY2 protein – biochemical, small-molecule microarray, 635 nm fluorescence scan, primary screen (AID 1110); conditions: higher = more signal
[14] = biological target: Calmodulin-1 (Homo sapiens) (UniProt P0DP23); experiment: small molecules binding calmodulin-1 with EGTA – biochemical, small-molecule microarray, Cy5-labelled CALM1, profiling panel (AID 1111); conditions: Cy5-CALM1 binding fluorescence, higher = more signal;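 note: labelled calmodulin applied in Tris saline Tween buffer holding calcium plus EGTA and DTT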
[15] = biological target: Calmodulin-1 (Homo sapiens) (UniProt P0DP23); experiment: small molecules binding Ca-loaded calmodulin-1 – biochemical, small-molecule microarray, Cy5-labelled CALM1, plus calcium, artefact control for SMM control-protein annotation, profiling panel (AID 1112); conditions: Cy5-CALM1 binding fluorescence, higher = more signal;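 note: score merges spot fluorescence with signal to noise from triplicate slides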
[16] = probe aWnt5a binding to arrayed compounds – biochemical, biotinylated probe, 635/667 nm fluorescence, primary screen (AID 1113); conditions: small-molecule microarray, higher = more signal;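 note: score merges 667 nm fluorescence intensity with signal-to-noise per printed feature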
[17] = probe aShh binding to arrayed compounds – biochemical, biotinylated probe, 635/667 nm fluorescence, primary screen (AID 1114); conditions: small-molecule microarray, higher = more signal;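 note: probe is biotin-labelled aShh protein from a stem cell growth factor screen; measures binding of labelled protein to compounds printed on the slide; score merges feature fluorescence at 667 nm with signal-to-noise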
[18] = probe aNog binding to arrayed compounds – biochemical, biotinylated probe, 635/667 nm fluorescence, primary screen (AID 1115); conditions: small-molecule microarray, higher = more signal;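 note: probe is biotinylated aNog protein used at 0.15 µg/mL for 1 h at 4 C; z-score combines 667 nm fluorescence of each spot with its signal to noise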
[19] = biological target: Torsin-1A-interacting protein 1 (Homo sapiens) (UniProt Q5JTV8); experiment: compound microarray binding of lysate hLAP1 – cell lysate, small-molecule microarray, COS7 lysate, 635/667 nm fluorescence, primary screen (AID 1116); conditions: 635 nm fluorescence, higher = more signal
[20] = biological target: Alpha-bungarotoxin (Bungarus multicinctus) (UniProt P60615); experiment: compounds binding labelled alpha-BTX control protein – biochemical, small-molecule microarray, Alexa647 label, 635/667 nm fluorescence, artefact control for SMM control protein annotation, profiling panel (AID 1117); conditions: alpha-BTX-A647 binding fluorescence, higher = more signal
Alpha-bungarotoxin (Bungarus multicinctus), sequence (P60615 whole entry, looked up): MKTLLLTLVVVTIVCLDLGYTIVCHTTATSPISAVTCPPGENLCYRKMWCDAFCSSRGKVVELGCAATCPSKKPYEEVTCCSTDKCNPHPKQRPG

Follistatin-related protein 3 (Homo sapiens), sequence (O95633 whole entry, looked up): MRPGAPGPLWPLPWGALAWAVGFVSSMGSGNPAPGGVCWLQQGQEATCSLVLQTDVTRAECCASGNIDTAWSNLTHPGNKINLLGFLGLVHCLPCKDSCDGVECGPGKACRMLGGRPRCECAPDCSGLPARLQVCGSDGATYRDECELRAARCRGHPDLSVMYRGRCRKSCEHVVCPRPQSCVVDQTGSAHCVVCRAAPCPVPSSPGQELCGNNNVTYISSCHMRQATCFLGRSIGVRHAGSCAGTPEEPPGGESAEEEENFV
Fibroblast growth factor 10 (Homo sapiens), sequence (O15520 whole entry, looked up): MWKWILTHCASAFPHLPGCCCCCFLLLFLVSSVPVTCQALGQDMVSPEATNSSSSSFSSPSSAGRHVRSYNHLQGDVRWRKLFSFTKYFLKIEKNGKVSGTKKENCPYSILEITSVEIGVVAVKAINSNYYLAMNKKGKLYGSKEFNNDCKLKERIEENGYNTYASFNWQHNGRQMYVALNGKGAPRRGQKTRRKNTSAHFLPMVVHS
Left-right determination factor 2 (Homo sapiens), sequence (O00292 whole entry, looked up): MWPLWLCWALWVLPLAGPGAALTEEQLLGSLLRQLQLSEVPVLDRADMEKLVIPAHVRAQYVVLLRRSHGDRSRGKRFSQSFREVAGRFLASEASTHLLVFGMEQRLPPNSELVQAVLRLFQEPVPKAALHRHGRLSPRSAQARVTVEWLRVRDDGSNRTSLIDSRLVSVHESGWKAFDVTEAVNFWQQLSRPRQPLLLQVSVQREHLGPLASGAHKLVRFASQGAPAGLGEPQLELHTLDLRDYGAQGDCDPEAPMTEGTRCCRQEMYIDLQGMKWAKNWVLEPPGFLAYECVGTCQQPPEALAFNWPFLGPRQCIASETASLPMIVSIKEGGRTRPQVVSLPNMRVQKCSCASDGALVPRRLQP
Epidermal growth factor receptor (Homo sapiens), sequence (P00533 whole entry, looked up): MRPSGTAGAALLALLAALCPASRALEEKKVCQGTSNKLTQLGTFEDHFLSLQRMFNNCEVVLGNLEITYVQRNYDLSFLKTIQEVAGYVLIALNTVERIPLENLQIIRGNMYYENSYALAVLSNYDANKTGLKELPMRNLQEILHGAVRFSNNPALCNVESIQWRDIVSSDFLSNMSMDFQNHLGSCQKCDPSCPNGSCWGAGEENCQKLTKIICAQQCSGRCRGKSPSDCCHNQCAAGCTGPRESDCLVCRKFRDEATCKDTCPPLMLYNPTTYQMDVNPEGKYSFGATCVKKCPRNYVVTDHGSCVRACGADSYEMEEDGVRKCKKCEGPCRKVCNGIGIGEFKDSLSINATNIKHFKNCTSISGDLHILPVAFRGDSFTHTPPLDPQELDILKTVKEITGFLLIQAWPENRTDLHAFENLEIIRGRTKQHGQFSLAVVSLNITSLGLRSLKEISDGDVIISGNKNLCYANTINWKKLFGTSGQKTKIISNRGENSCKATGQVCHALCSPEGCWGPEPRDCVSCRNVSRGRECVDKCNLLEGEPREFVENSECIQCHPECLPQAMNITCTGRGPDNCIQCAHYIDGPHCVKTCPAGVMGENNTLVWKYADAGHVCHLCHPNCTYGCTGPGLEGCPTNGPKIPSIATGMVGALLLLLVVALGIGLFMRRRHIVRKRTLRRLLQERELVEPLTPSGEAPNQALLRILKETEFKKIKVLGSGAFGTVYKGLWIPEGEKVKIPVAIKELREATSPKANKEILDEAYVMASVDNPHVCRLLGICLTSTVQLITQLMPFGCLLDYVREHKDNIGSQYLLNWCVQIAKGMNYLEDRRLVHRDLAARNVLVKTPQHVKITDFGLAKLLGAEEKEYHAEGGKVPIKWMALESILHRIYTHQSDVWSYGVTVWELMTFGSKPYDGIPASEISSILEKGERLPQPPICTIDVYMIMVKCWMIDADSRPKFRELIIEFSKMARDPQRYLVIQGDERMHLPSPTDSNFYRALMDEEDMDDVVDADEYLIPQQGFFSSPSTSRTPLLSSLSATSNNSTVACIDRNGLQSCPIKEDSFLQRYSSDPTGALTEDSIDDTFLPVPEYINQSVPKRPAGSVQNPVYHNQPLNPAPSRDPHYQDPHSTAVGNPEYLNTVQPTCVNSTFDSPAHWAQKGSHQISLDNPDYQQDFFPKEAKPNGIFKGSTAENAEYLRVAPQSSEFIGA
Dickkopf-related protein 1 (Homo sapiens), sequence (O94907 whole entry, looked up): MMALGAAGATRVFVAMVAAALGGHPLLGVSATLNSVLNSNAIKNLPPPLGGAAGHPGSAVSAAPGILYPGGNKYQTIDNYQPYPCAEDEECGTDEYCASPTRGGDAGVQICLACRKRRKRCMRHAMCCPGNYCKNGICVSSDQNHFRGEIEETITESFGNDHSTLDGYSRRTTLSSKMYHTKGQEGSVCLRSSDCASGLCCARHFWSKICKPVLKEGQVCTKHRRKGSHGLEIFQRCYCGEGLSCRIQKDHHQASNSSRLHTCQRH
Torsin-1A-interacting protein 1 (Homo sapiens), sequence (Q5JTV8 whole entry, looked up): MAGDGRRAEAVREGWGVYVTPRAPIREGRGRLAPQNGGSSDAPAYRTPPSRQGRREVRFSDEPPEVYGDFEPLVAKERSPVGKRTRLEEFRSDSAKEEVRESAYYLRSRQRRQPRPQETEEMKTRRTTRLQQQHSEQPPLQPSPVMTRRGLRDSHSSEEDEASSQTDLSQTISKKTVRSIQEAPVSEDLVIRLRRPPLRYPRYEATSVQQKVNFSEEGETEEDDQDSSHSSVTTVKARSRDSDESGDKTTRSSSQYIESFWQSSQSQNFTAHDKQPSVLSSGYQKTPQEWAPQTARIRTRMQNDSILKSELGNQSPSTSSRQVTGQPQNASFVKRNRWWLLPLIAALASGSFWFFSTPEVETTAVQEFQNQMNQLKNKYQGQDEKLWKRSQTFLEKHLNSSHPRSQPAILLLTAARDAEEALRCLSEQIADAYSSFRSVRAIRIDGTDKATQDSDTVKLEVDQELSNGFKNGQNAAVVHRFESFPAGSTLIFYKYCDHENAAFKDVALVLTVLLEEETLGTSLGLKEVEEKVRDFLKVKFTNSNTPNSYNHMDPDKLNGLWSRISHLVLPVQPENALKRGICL

Row | SMILES | composite z-score [1] | composite z-score [2] | composite z-score [3] | z-score [4] | composite z-score [5] | composite z-score [6] | composite z-score [7] | composite z-score [8] | composite z-score [9] | composite z-score [10] | composite z-score [11] | z-score [12] | composite z-score [13] | composite z-score [14] | composite z-score [15] | composite z-score [16] | composite z-score [17] | composite z-score [18] | composite z-score [19] | composite z-score [20]
1 | O=C1OCC=C[C@H]2OC34C=CCN(c5ccc6ccccc6c5)C(=O)[C@H]3N(CCCO)C(=O)[C@@H]4[C@@H]12 (stereo not given in full) | 1.17 | 0.0114 | 0.899 | -1.72 (inactive) | -0.709 | -1.34 | -1.15 | -0.699 | -1.06 | 0.374 | -0.522 | -0.805 | -0.842 | -0.0892 | 0.172 | -0.124 | -0.15 | 0.135 | 0.208 | -0.871
2 | COC(=O)[C@]1(Cc2ccccc2N=[N+]=[N-])N=C(c2ccc(OCCCO)cc2)O[C@@H]1c1ccccc1N=[N+]=[N-] | 1.35 | 0.0046 | 0.191 | -0.71 (inactive) | 0.0833 | -0.383 | -0.049 | 0.488 | -0.0862 | 0.755 | -0.0688 | -3.52 | -0.0072 | -0.062 | -0.374 | -0.129 | -0.138 | -0.51 | 0.412 | 0.019
3 | CCOC(=O)C[C@H]1[C@H](OC(=O)c2ccccc2-c2ccccc2)[C@@H](NC(=O)Cc2ccc(OC)cc2)c2cc(OCCCO)ccc2N1C(=O)c1ccccc1 | -0.394 | -0.236 | -0.0402 | -0.258 (inactive) | 0.225 | -1.28 | 0.192 | -0.0572 | 0.232 | 0.34 | 0.0712 | -2.08 | -0.3 | -0.0521 | -0.317 | -0.0519 | -0.327 | -0.443 | 0.246 | -0.0826
4 | C=C[C@@H](COC(C)=O)N(Cc1ccccc1[N+](=O)[O-])S(=O)(=O)c1ccc(Br)cc1 | 1.31 | 0.278 | -0.0205 | -2.18 (inactive) | 0.863 | 1.16 | 1.2 | 1.39 | 1.82 | 1.16 | 1.08 | -1.86 | 1.02 | 0.198 | -0.0348 | -0.0185 | -0.0192 | -0.56 | 0.954 | 0.864
5 | O=C(OCCF)C1=CCC(c2cccc(Cl)c2)O1 (stereo not given) | -0.229 | -0.0052 | -0.325 | -0.824 (inactive) | 0.0899 | 0.644 | 0.119 | 0.151 | -0.183 | 0.44 | 0.628 | -0.0162 | 0.15 | 0.0307 | 0.164 | -0.169 | -0.0769 | -0.0784 | 1.53 | 0.775
6 | CC(C)C(=C=CC[C@@H](O)c1ccccc1OCCO)C[C@@H](O)c1ccccn1 | 1.52 | -0.235 | -0.448 | 0.446 (inactive) | 1.05 | 0.556 | 0.141 | 0.425 | 0.34 | 0.715 | 0.752 | -1.14 | 0.28 | -0.178 | -0.34 | -0.0751 | -0.0553 | -0.158 | -0.221 | 0.125
7 | N[C@@H](Cc1ccccc1)Cn1cc(-c2ccccc2)nn1 | -0.334 | 0.552 | 0.932 | -1.38 (inactive) | -0.232 | -0.595 | 0.0157 | 0.0589 | -0.328 | 0.458 | 0.18 | -0.65 | -0.339 | -0.197 | -0.574 | -0.027 | -0.206 | -0.329 | 0.119 | 0.588
8 | CN(C)C(=O)[C@]1(CCC(=O)OC(C)(C)C)N=C(c2ccc(OCCCO)cc2)O[C@@H]1c1ccccc1N=[N+]=[N-] | 1.44 | 0.533 | 0.863 | -0.194 (inactive) | 1.25 | 1.33 | 0.17 | 0.644 | -0.394 | 0.252 | 1.54 | 0.929 | -0.12 | 1.22 | 0.463 | 0.173 | 0.14 | 1.02 | 2.07 | 1.36
9 | CCCN1C(=O)[C@]2(COC(c3ccc(OCCCO)cc3)=N2)Cc2ccccc21 | 1.08 | 1.09 | 1.1 | 0.409 (inactive) | 0.736 | 1 | -0.542 | 0.378 | 0.0779 | 0.854 | 0.147 | 0.0172 | -0.196 | 1.11 | 0.599 | -0.0462 | 0.118 | 0.705 | 0.39 | 1.03
10 | COCC(=C=CC[C@@H](O)c1ccc(CO)o1)CCO | 0.772 | -0.239 | -0.181 | -2.32 (inactive) | 1.26 | 0.0348 | 0.614 | 0.574 | 0.618 | 0.839 | -0.494 | -0.711 | 0.744 | -0.699 | -0.662 | -0.124 | -0.217 | -0.387 | 2.23 | -0.0933
11 | CC(C)(C)OC(=O)CC[C@@]1(C(=O)NCCN2CCOCC2)N=C(c2ccc(OCCCO)cc2)O[C@@H]1c1ccccc1 | 1.48 | 1.06 | 1.11 | -1.16 (inactive) | 1.01 | 0.896 | 0.335 | 1.05 | 0.126 | 0.767 | 0.925 | 0.988 | 0.356 | 1.59 | 0.53 | 0.0095 | -0.138 | -0.193 | 0.414 | 2.08
12 | CN1C(=O)C2C=CC(C(O)c3ccccn3)N(Nc3ccccc3)C2C1=O (stereo not given) | 0.427 | 0.257 | 0.276 | 0.782 (inactive) | 0.3 | 0.422 | 0.389 | 0.157 | -0.0961 | 1.05 | 0.409 | 0.0435 | 0.129 | -0.163 | -0.408 | -0.0647 | 0.318 | 0.266 | 0.353 | 0.476
